Measurements: PubChem BioAssay (NCATS)
Values joined by “and” are separate entries in the source; they are usually repeats but may differ in a detail not shown here. Equal values may be shown once. Results filed as inconclusive are left out. For part of these data: Potency and affinity values are given separately. Active and inactive are the calls of the source. Unless noted, how the calls were made is not given here.

Key:
[1] = biological target: T1, Hexokinase-4 (Homo sapiens) + Glucokinase regulatory protein (Homo sapiens) (UniProt P35557+Q14397); experiment: qHTS assay for inhibitors of recombinant human GCK-GKRP interaction: Diaphorase-coupled assay (AID 743205; active means well fitted curve in the direction sought with a large enough effect; an effect the other way counts as inactive or inconclusive)
Procedure, shortened: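 Inhibitors of the GCK–GKRP complex relieve GKRP suppression of GCK, detected through a G6PDH–diaphorase cascade reducing resazurin. Human GST-GCK and FLAG-GKRP are used at 10 nM with 5 mM glucose and 0.4 mM ATP.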

[2] = biological target: T1, Hexokinase-4 (Homo sapiens) + Glucokinase regulatory protein (Homo sapiens); experiment: qHTS assay for inhibitors of recombinant human GCK-GKRP interaction: ADP-Glo assay (AID 743206; active means well fitted curve in the direction sought with a large enough effect; an effect the other way counts as inactive or inconclusive;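 further: plate controls were DMSO plus enzyme for no effect and no enzyme for full effect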)
Procedure, shortened: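 GST-GCK and FLAG-GKRP (15 nM each in the dispensed mix, with 2 uM S6P) react with 0.4 mM ATP and 5 mM glucose (final) in Hepes pH 7.6 for 60 min at room temperature. ADP is measured by ADP-Glo luminescence.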

[3] = biological target: T1, Hexokinase-4 (Homo sapiens) + Glucokinase regulatory protein (Homo sapiens); experiment: qHTS assay for inhibitors of recombinant human GCK-GKRP interaction: HTRF assay (AID 743207; active means well fitted curve in the direction sought with a large enough effect; an effect the other way counts as inactive or inconclusive;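 further: 0% = DMSO with GCK present and -100% = DMSO wells lacking GCK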)
Procedure, shortened: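 Steps: dispense GCK–GKRP complex (5 nM each, GST- and FLAG-tagged) with 2 uM S6P; pin in compounds; add XL665/Eu-cryptate-labelled antibodies; incubate 60 min at room temperature; read time-resolved FRET at 665 and 615 nm.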

[4] = qHTS Assay for Identifying Gametocytocidal Compounds (AID 743244; active means well fitted curve in the direction sought with a large enough effect; an effect the other way counts as inactive or inconclusive; further: potency means the concentration at half of the fitted maximal effect;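 on max response: on the % scale 0 is the no-effect control and ±100 the full control effect; actives lower the fluorescent signal which means gametocytes are killed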); conditions: P. falciparum 3D7 stage III-V gametocytes, alamarBlue, 72 h; max response: stronger effect = lower value
Procedure, shortened: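 P. falciparum 3D7 stage III–V gametocytes (20,000 cells/well) were exposed to compounds for 72 h at 37 °C, 5% CO2. AlamarBlue was then added for 24 h; decreased resorufin fluorescence (Ex 525/Em 598 nm) indicated loss of viability.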

[5] = Ebola virus entry assay, green fluorescence channel
[6] = Ebola virus entry assay, blue channel fluorescence
[7] = Ebola virus entry assay, ratio channel
[8] = qHTS profiling for inhibitors of Plasmodium falciparum (3D7) proliferation (AID 743322);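 further: infected erythrocytes exposed to compound for 72 h before lysis; 100% = DMSO vehicle wells and 0% = 0.29 µM artemisinin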; conditions: P. falciparum 3D7 proliferation; at 28.7 µM (top of the series)
Procedure, shortened: (§1)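 Erythrocytes infected with P. falciparum (0.3% parasitemia, 2.5% hematocrit) incubated with compounds 72 h at 37 C, 5% CO2. Lysis with saponin/Triton buffer containing SYBR Green I, overnight at room temperature in the dark; DNA fluorescence (485/535 nm) normalised to 0.29 uM artemisinin and DMSO.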

[9] = qHTS profiling for inhibitors of Plasmodium falciparum (DD2) proliferation (AID 743323); conditions: lower = more inhibition; at 28.7 µM (top of the series)
Procedure, shortened: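 1536-well qHTS; infected RBCs 0.3% parasitemia/2.5% Hct final; cpd 72 h 37 C 5% CO2; lysis buffer + SYBR Green I, o/n RT dark; FI 485/535; norm. to 0.29 uM artemisinin and DMSO, plate-stack corrected.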

[10] = qHTS profiling for inhibitors of Plasmodium falciparum (HB3) proliferation (AID 743324; active means well fitted curve in the direction sought with a large enough effect; an effect the other way counts as inactive or inconclusive;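 further: 100% = DMSO vehicle wells and 0% = artemisinin-treated control wells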); conditions: Plasmodium falciparum HB3 blood-stage proliferation; at 28.7 µM (top of the series)
Procedure, shortened: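 P. falciparum HB3 grown in erythrocytes (0.3% parasitemia, 2.5% hematocrit final) with compound for 72 h at 37 C, 5% CO2. Parasite DNA detected by SYBR Green after saponin/triton lysis overnight; normalized to 0.29 uM artemisinin and DMSO.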

[11] = qHTS profiling of the MIPE4 collection as inhibitors of Plasmodium falciparum (3D7) proliferation (AID 743344);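 further: scaled between DMSO vehicle wells and 0.29 µM artemisinin as full inhibition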; conditions: P. falciparum 3D7 in erythrocytes, SYBR Green DNA fluorescence, 72 h; at 28.5 µM (top of the series) unless noted
Procedure, shortened: as §1

[12] = qHTS profiling of the MIPE4 collection as inhibitors of Plasmodium falciparum (DD2) proliferation (AID 743345); conditions: P. falciparum Dd2 in erythrocytes, SYBR Green DNA, 72 h; at 28.5 µM (top of the series) unless noted
Procedure, shortened: as §1

[13] = qHTS profiling of the MIPE4 collection as inhibitors of Plasmodium falciparum (DD2) proliferation (Rep 2) (AID 743346); conditions: P. falciparum Dd2 in erythrocytes, SYBR Green DNA, 72 h; at 28.5 µM (top of the series) unless noted
Procedure, shortened: as §1

[14] = qHTS profiling of the MIPE4 collection as inhibitors of Plasmodium falciparum (HB3) proliferation (AID 743347);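 further: plate controls were DMSO vehicle wells for no effect and artemisinin wells for full effect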; conditions: P. falciparum HB3 in erythrocytes, SYBR Green DNA, 72 h; at 28.5 µM (top of the series) unless noted
Procedure, shortened: as §1

[15] = qHTS assay for cell viability of HEK293 cells (AID 743288; active means well fitted curve in the direction sought with a large enough effect; an effect the other way counts as inactive or inconclusive; further: on the % scale 0 is the no-effect control and ±100 the full control effect; nearly all actives have a fitted effect of over 50% in size); conditions: ATP luminescence (CellTiter-Glo), 18 h; max response: stronger effect = lower value
Procedure, shortened: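 The Tox21 protocol used parental HEK293 cells treated for 18 h at 37 C with compounds delivered by pintool; ATP-coupled luminescence after 30 min at room temperature gave viability.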

[16] = qHTS assay for cell viability of the p53RE-bla HCT-116 cell line (AID 743292; active means well fitted curve in the direction sought with a large enough effect; an effect the other way counts as inactive or inconclusive; further: nearly all actives have a fitted effect of over 55% in size; further: potency means the concentration at half of the fitted maximal effect)
Procedure, shortened: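 Quantitative high-throughput format: compounds in DMSO were pinned onto p53RE-bla HCT-116 cells (4,000/well) and incubated 16 h at 37 C. Total intracellular ATP, read by CellTiter-Glo luminescence, reflects viable cell number.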
Wherever efficacy is given: 0% is about no effect.

T1 sequence (P35557 whole entry, looked up): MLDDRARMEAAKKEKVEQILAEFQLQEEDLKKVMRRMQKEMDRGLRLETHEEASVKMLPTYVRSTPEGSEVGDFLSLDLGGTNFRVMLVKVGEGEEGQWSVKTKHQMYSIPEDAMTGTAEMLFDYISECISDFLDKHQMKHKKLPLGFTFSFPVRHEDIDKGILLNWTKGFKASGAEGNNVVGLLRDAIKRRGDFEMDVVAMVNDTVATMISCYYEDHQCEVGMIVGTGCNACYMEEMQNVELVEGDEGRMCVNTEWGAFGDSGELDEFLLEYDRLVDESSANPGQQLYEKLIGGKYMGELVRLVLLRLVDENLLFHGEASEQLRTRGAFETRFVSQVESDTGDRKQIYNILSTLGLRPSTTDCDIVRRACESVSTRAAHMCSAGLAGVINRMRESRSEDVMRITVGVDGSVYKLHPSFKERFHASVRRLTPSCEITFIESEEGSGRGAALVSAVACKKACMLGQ
T1 sequence (Q14397 whole entry, looked up): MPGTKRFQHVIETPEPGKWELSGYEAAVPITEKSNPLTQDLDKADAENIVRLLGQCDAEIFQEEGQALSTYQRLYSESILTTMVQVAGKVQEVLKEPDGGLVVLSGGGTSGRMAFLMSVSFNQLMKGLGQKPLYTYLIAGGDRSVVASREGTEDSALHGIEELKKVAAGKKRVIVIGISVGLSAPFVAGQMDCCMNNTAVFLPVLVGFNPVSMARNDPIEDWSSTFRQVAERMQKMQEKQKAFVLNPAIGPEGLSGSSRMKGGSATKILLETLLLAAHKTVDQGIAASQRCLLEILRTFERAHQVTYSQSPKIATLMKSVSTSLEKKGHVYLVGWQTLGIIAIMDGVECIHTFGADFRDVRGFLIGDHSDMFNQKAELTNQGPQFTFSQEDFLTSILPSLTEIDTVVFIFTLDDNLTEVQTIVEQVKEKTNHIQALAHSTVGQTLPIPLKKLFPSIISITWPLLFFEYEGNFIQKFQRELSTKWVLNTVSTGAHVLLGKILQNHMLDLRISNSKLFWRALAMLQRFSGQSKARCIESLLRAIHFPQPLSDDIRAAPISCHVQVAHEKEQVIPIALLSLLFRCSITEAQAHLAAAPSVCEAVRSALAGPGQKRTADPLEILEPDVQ

With `CCCN1CCC[C@@H]2Cc3nc(N)ncc3C[C@H]21` the outcome [1] was “inactive”, the outcome [2] was “inactive” and the outcome [3] was “inactive”. For the same compound, the max response [4] was 3.72% (inactive) and 1.86% (inactive), the efficacy [5] was 40.4% (inactive) and the AC50 [6] was 39.8 µM (active). The outcome [7] was “inactive”.
For `CC(O)(CS(=O)(=O)c1ccc(F)cc1)C(=O)Nc1ccc(C#N)c(C(F)(F)F)c1` (centres undefined), the outcome [1] was “inactive”, the outcome [2] was “inactive” and the outcome [3] was “inactive”. For the same compound, the max response [4] was 4.22% (inactive) and -26.1% (inactive), the remaining parasite growth % (stronger effect = lower value) [8] was 91.3% and the activity, percent of control [9] was 89.3%. The remaining proliferation (% of control), lower = more inhibition [10] was 70.9%, the parasite growth, % of DMSO control [11] was 61.4% and the parasite growth remaining, % of DMSO control (lower = more inhibition) [12] was 102%. The parasite growth, % of control (lower = inhibition) [13] was 64.8% and the growth, % of control [14] was 81.9%.
With `CC1=C2C[C@@H]3[C@@H](CC=C4C[C@@H](O)CC[C@@]43C)[C@@H]2CC[C@]12O[C@H]1C[C@H](C)CN[C@H]1[C@H]2C` the Potency [4] was 23.5 µM (active), the remaining parasite growth % (stronger effect = lower value) [8] was 66.1% and the activity, percent of control [9] was 39%. For the same compound, the remaining proliferation (% of control), lower = more inhibition [10] was 5.81%, the parasite growth, % of DMSO control [11] was 61.1% and the parasite growth remaining, % of DMSO control (lower = more inhibition) [12] was 16.2%. It also gave a growth, % of control [14] of 71.2%.
In the case of `c1ccc2c(c1)Nc1ccccc1S2`, the Potency [4] is reported as 22.4 µM (active) and 28.2 µM (active), the max response [15] is reported as -11.4% (inactive) and -9% (inactive) and the Potency [16] is reported as “inactive”. For the same compound, the efficacy [5] was 4% (inactive), the outcome [6] was “inactive” and the outcome [7] was “inactive”.
Work on `CN(C)CCN(C)CCc1ccc(Cl)c(Cl)c1` yielded a remaining parasite growth % (stronger effect = lower value) [8] of 55.4%, an activity, percent of control [9] of 25% and a remaining proliferation (% of control), lower = more inhibition [10] of 36.8%. For the same compound, the parasite growth, % of DMSO control [11] was 50%, the parasite growth remaining, % of DMSO control (lower = more inhibition) [12] was 32% and the growth, % of control [14] was 72.7%.
With `C#CCOC(C(=O)OCCN(C)C)(c1ccccc1)c1ccccc1` the max response [4] was -0.509% (inactive), the efficacy [5] was 46% (inactive) and the AC50 [6] was 12.6 µM (active). The AC50 [7] was 14.1 µM (active).
With `C=C(C)[C@H]1Cc2c(ccc3c2O[C@@H]2COc4cc(OC)c(OC)cc4[C@@H]2C3=O)O1` the outcome [1] was “inactive”, the outcome [2] was “inactive” and the outcome [3] was “inactive”. For the same compound, the max response [4] was 2.33% (inactive) and 3.94% (inactive), the Potency [16] was “inactive” and the remaining parasite growth % (stronger effect = lower value) [8] was 82.1%. It also gave an activity, percent of control [9] of 97.6%, a parasite growth, % of DMSO control [11] of 86.6% and a parasite growth remaining, % of DMSO control (lower = more inhibition) [12] of 94.4%. For the same compound, the growth, % of control [14] was 90.3%, the efficacy [5] was 120% (inactive) and the AC50 [6] was 10 µM (active). The AC50 [7] was 8.91 µM (active).
For `CCC1(C2=NCCN2)Cc2ccccc2O1` (centres undefined), the outcome [1] was “inactive”, the outcome [2] was “inactive” and the outcome [3] was “inactive”. The max response [4] was -5.65% (inactive) and 15.9% (inactive), the efficacy [5] was 28% (inactive) and the outcome [6] was “inactive”. For the same compound, the outcome [7] was “inactive”.
With `CNC(=O)c1ccc(N2C(=S)N(c3ccc(C#N)c(C(F)(F)F)c3)C(=O)C23CCC3)cc1F` the max response [4] was -1.03% (inactive), the remaining parasite growth % (stronger effect = lower value) [8] was 74.2% and the activity, percent of control [9] was 76.1%. For the same compound, the remaining proliferation (% of control), lower = more inhibition [10] was 43.8%, the parasite growth, % of DMSO control [11] was 36.9% and the parasite growth remaining, % of DMSO control (lower = more inhibition) [12] was 81.7%. It also gave a growth, % of control [14] of 69.7%.
In the case of `O=C(O)C(=O)c1cn(Cc2ccccc2)c2ccc(-c3ccc(OC(F)(F)F)cc3)cc12`, the max response [4] is reported as 14.9% (inactive), the remaining parasite growth % (stronger effect = lower value) [8] is reported as 110% and the activity, percent of control [9] is reported as 90.7%. It also gave a remaining proliferation (% of control), lower = more inhibition [10] of 30.7%, a parasite growth, % of DMSO control [11] of 222% and a parasite growth remaining, % of DMSO control (lower = more inhibition) [12] of 108%. For the same compound, the growth, % of control [14] was 506%.
With `Cc1cc(SCc2sc(-c3ccc(C(F)(F)F)c(F)c3)nc2C)ccc1OCC(=O)O` the max response [4] was 27.5% (inactive), the max response [15] was -13% (inactive) and the Potency [16] was 50.1 µM (active). For the same compound, the remaining parasite growth % (stronger effect = lower value) [8] was 101%, the activity, percent of control [9] was 90.7% and the remaining proliferation (% of control), lower = more inhibition [10] was 82.6%. For the same compound, the parasite growth, % of DMSO control [11] was 66.7%, the parasite growth remaining, % of DMSO control (lower = more inhibition) [12] was 88.1% and the growth, % of control [14] was 87.4%.
